Inconclusive results are not listed. Calls of active or inactive are those of the source. No cut-off is given here; in the data, nearly all actives have AC50 up to about 26 µM.
Test: JHH-DIPG-1 glioma cell viability, MIPE5.0 library, CellTiter-Glo luminescence, qHTS (AID 1347067);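 note: cells exposed to compound for 48 hours before readout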
Details: JHH-DIPG-1 glioma viability, CellTiter-Glo ATP luminescence

SMILES	outcome	AC50
CC[C@H](NC(C)C)[C@H](O)c1ccc(O)c2[nH]c(=O)ccc12	inactive	–
COc1cc2nccc(Oc3ccc(NC(=O)Nc4ccc(F)cc4F)c(F)c3)c2cc1OC	–	4.17 µM (active)
O=Nc1c(-c2c(O)[nH]c3cc(Br)ccc23)[nH]c2ccccc12	–	14.8 µM (active)
O=c1[nH]nc(Sc2ncc([N+](=O)[O-])s2)n1-c1ccc2c(c1)OCCO2	–	2.95 µM (active)
O=c1cc(-c2cccc3c2Sc2ccccc2S3)oc(N2CCOCC2)c1	inactive	–
COc1nccc(-c2c(-c3ccc(F)cc3)ncn2C2CCC(O)CC2)n1 (centres undefined)	inactive	–
O=C(O)CCc1ccc(NCc2cccc(Oc3ccccc3)c2)cc1	inactive	–
Oc1ccc2ccccc2c1SSc1c(O)ccc2ccccc12	–	10.5 µM (active)
CC(Oc1ccc(O)cc1)(P(=O)(O)O)P(=O)(O)O	inactive	–
CCN(CC)CCCC(C)Nc1nc(C)cc(Nc2ccc3nc(C)cc(N)c3c2)n1 (centres undefined)	inactive	–
CN1C(=O)C(Cc2c[nH]c3ccccc23)NC1=S (centres undefined)	inactive	–
COc1ccc([C@@H]2CNC(=O)C2)cc1OC1CCCC1	inactive	–
O=C1Nc2ccc(I)cc2/C1=C/c1cc(Br)c(O)c(Br)c1	inactive	–
O=C(O)C1CCCN(CCC=C(c2ccccc2)c2ccccc2)C1 (centres undefined)	inactive	–
CCOc1ccc(Nc2nc(-c3c(C)nc4ccccn34)cs2)cc1	–	0.0525 µM (active)
Nc1ncnc2nc(-c3ccc(N4CCOCC4)nc3)cc(-c3cccc(Br)c3)c12	inactive	–
O=C1NC(=O)C(c2ccccc2[N+](=O)[O-])=C1Nc1ccc(O)c(Cl)c1	inactive	–
Cc1cc(NC(=O)Nc2ccc(N(C)C)cc2)c2cc(F)cc(F)c2n1	inactive	–
Cc1ccc(/C=N/NC(=O)c2ccccc2Oc2ccccc2)o1	inactive	–
O=C(O)c1ccc2cc(-c3ccc(O)c(C45CC6CC(CC(C6)C4)C5)c3)ccc2c1	–	3.72 µM (active)
COc1cc(OC)c(NC(=O)Nc2cc(C)on2)cc1Cl	inactive	–
CCOC(=O)C1=C(C)NC(=S)NC1c1cccc(O)c1 (centres undefined)	inactive	–
Cc1cc(I)ccc1Nc1c(C(=O)NOCC2CC2)cc(F)c(F)c1F	–	4.17 µM (active)
COc1ccc(CCN(C)CCCOc2ccc(S(=O)(=O)c3c(C(C)C)c4ccccc4n3C)cc2)cc1OC	–	10.5 µM (active)
CCC(C)N(C)C(=O)c1cc2ccccc2c(-c2ccccc2Cl)n1 (centres undefined)	inactive	–
O=C(O)c1ccc(-c2c[nH]c3ncc(-c4ccccc4)cc23)cc1C1CCCC1	inactive	–
CC(C)[C@H](CO)Nc1nc(Nc2ccc(C(=O)O)c(Cl)c2)c2ncn(C(C)C)c2n1	inactive	–
N#Cc1c(O)c2c(-c3ccc(-c4ccccc4O)cc3)csc2[nH]c1=O	inactive	–
O=c1[nH]c(-c2ccc(C(F)(F)F)cc2)nc2c1CSCC2	inactive	–

— PubChem BioAssay
